High-throughput results: PubChem, National Center for Advancing Translational Sciences (NCATS)
PI5P4K alpha inh: PI5P4K alpha (human) kinase inhibition; hit rate 1.2% among 330,000; PI5P4Kalpha enzyme, ADP-Glo luminescence, 60 min; stronger effect = lower value; max response, %; active = max response of -50% or lower; inconclusive = between -30% and -50%; inactive = -30% or higher; also: value at the top dose of about 77 µM; % is scaled to controls: 0 for no effect and ±100 for the full control effect
Target sequence (P48426 whole entry, looked up): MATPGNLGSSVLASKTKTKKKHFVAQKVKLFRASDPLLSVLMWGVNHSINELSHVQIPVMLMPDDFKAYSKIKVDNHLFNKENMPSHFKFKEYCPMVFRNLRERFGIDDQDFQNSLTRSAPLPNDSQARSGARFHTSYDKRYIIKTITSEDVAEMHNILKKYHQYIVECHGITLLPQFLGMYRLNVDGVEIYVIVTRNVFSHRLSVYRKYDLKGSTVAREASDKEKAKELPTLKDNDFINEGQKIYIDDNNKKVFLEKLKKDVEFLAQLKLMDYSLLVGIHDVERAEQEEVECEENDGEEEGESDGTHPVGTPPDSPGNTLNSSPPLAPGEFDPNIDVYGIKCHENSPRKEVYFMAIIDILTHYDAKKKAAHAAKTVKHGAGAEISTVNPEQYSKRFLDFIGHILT
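qHTS, 1536-well: enzyme/substrate mix, compound by pin tool, 5 microM ATP final; RT 60 min; ADP-Glo reagents 1 (45 min) then 2 (30 min); luminescence.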
POLK inh: DNA polymerase kappa (human) inhibition | Q9UBT6 | Potency, µM (doses to about 107 µM), for inactives: at the highest dose activity, negative = inhibition, most hits filed as inhibitors | hit rate 0.53% among 400,000 | purified Pol kappa, fluorescent DNA synthesis assay, 10 min; also: potency is read from the fitted curve at half-maximal effect; % is scaled to controls: 0 for no effect and ±100 for the full control effect
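10 nM Pol kappa was preincubated with compounds for 15 min at room temperature. Reaction started with 50 nM (final) substrate. Fluorescence read kinetically at 0 and 10 min.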
WRN inhibitor: blocks human WRN helicase | Potency, µM (top dose mostly 114 µM), without a hit: top-dose activity change, negative = inhibition, usual class: inhibitors | hit rate 0.46% among 360,000 | WRN helicase unwinding, fluorescent forked duplex, kinetic | AID 651768; also: potency is read from the fitted curve at half-maximal effect; % is scaled to controls: 0 for no effect and ±100 for the full control effect; nearly all actives have a fitted effect of over 55% in size
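Kinetic red-fluorescence monitoring (525/598 nm) tracks WRN helicase activity after 100 nM fluorophore-quencher forked duplex and 2 mM ATP are added to 20 nM enzyme pretreated 15 min at room temperature with compound.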
POLB inh: DNA polymerase beta (human) inhibition. P06746. Pol beta primer extension/strand displacement, fluorescence kinetic. Potency, µM (series often up to 114 µM), for inactives: at the highest dose activity change, negative = inhibition, actives largely listed as inhibitors. hit rate 1.3% among 340,000; also: potency is read from the fitted curve at half-maximal effect; % is scaled to controls: 0 for no effect and ±100 for the full control effect
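Kinetic readout of DNA synthesis with strand displacement by Pol beta. Compound and 10 nM enzyme sit 15 min at room temperature; 50 nM substrate starts the reaction, read immediately and at 10 min.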
POLI inh: DNA polymerase iota (human) inhibition; Q9UNA4; Pol iota fluorescent replication assay, 10 min; Potency, µM (doses to about 115 µM), for the others: at the highest dose activity, negative = inhibition, hits mostly inhibitors; hit rate 1% among 390,000; AID 588590; also: potency is read from the fitted curve at half-maximal effect
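Fluorescent replication assay read twice, at 0 min and 10 min after adding 50 nM (final) substrate. Enzyme (10 nM) and compounds were first incubated 15 min at room temperature; enzyme-free buffer wells were negative controls.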
POLH inh: blocks human DNA polymerase eta activity; Q9Y253; recombinant Pol eta, fluorescent DNA replication assay; Potency, µM (doses to about 114 µM), inactives show at the highest dose activity change, negative = inhibition, hits mostly inhibitors; hit rate 1.2% among 390,000; also: potency is read from the fitted curve at half-maximal effect; % is scaled to controls: 0 for no effect and ±100 for the full control effect
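Pol eta (10 nM) was preincubated with compounds for 15 min at room temperature, after which fluorescent replication substrate (50 nM final) was added to start the reaction. Fluorescence was read kinetically at 0 and 10 min.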
Numbers without * were called inactive; ? = inconclusive; / = not tested or not shown; ! = a repeat was not active; [ ] = dose if it differs, or a comment. Rows were chosen to be rich in hits. Some 2.8% of all compounds tested hit in one or more screens of this group. Unless noted, calls follow the shape of the dose curve; as a rule, active = well fitted curve in the direction sought with a large enough effect; inconclusive = small, poorly fitted or top-dose-only effect, or another doubt; inactive = no such curve, though single readings can be large; an effect the other way counts as inactive or inconclusive.

SMILES | PI5P4K alpha inh | POLK inh | WRN inhibitor | POLB inh | POLI inh | POLH inh
CC1(C)S[C@@H]2[C@H](NC(=O)C(C(=O)O)c3ccccc3)C(=O)N2[C@H]1C(=O)O (some centres undefined) | -6 | -22% | / | 26% | ? | -12%
CCCCCCC(=O)N(O)C1CC(=O)N(c2ccc(F)cc2)C1=O (centres undefined) | -25 | -2% | 28µM* | 6% | 79% | -3%
C/C(=N/Nc1ccc(C(=O)O)cc1)c1ccc(O)c(O)c1O | 3 | -27% | ? | 22µM* | -13% | ?
CN(C)c1ccc(/C=c2\[nH]c(=O)/c(=C\c3ccc(N(C)C)cc3)[nH]c2=O)cc1 | / | -14% | / | / | ? | /
CCOC(=O)[C@H]1[C@H]2COc3ccc(Cl)cc3[C@@H]2N2C(=O)[C@@H](C)NC(=O)[C@@]12C | -1 | 9% | 4% | / | 17% | -1%
CCC1(c2ccc(F)cc2)NC(=O)N(CC(=O)Nc2cccc(S(=O)(=O)N3CCOCC3)c2)C1=O (centres undefined) | 0 | -7% | -2% | / | 4% | -11%
O=Nc1c(-c2c(O)[nH]c3cc(Br)ccc23)[nH]c2ccccc12 | -75* | -4%[60.1 µM] | -14% | 6% | 47% | ?
CCOC(=O)N1CCN(C(=O)CSCc2nc(-c3ccccc3F)oc2C)CC1 | 0 | -4% | 2% | 30% | 89µM* | -8%
COc1cccc2c1C(=O)c1c(O)c3c(c(O)c1C2=O)C[C@@](O)(C(=O)CO)C[C@@H]3OC1C[C@@H](N)[C@H](O)[C@H](C)O1 (some centres undefined) | / | 18µM* | / | / | / | /
Cc1ccc(S(=O)(=O)NCC(=O)OCC(=O)Nc2ccc3c(c2)OCCO3)cc1 | -1 | -13% | 5% | / | 40% | -21%
O=C(/C=C/c1ccc(O)c(O)c1)c1ccc(O[C@@H]2O[C@H](CO)[C@@H](O)[C@H](O)[C@H]2O)c(O)c1O | / | 0.19µM* | / | / | / | /
O=C(CSc1oc(-c2ccccc2)nc1S(=O)(=O)c1ccc(Br)cc1)c1ccccc1 | / | 0% | / | 6% | ? | 2%
Nc1c(Cl)cc(C=O)cc1Cl | / | -11% | / | / | 23% | /
CC(OC(=O)c1ccc(NC(=O)CC#N)cc1)C(=O)NC(c1ccccc1)c1ccccc1 (centres undefined) | ? | -36% | -4%[11.6 µM] | / | ? | 50µM*
Cc1ccc(/C=C/C(=O)O)cc1S(=O)(=O)Nc1ccccc1C(=O)O | -53* | -16% | 2%[11.6 µM] | ? | 60% | 45µM*
O=C(C[n+]1cccc(Cl)c1)c1ccc(F)cc1 | / | -16% | / | / | 17% | /
O=C(O)C1Sc2[nH]c(=O)sc2C2c3ccc(O)cc3OC(=O)C12 (centres undefined) | ? | ? | 25µM* | 27% | ? | -58%
O[C@@H]1Cc2ccccc2O[C@H]1c1ccccc1 | 0 | 0% | 5%[57.1 µM] | / | 1% | -22%
COc1ccccc1NC(=O)CSc1ccc(-c2ccco2)nn1 | -19 | -5% | -17% | ? | ? | -10%
O=C(O)COc1ccc(C=C2SC(=S)N(c3ccccc3)C2=O)cc1 | -19 | -4% | -6% | / | ? | ?
COc1cc(/C=C2/C(=O)ON=C2C)cc(Cl)c1O | -59* | 2% | -13% | 27% | ? | -19%
C1=Cc2ccccc2/C1=C\c1ccc2c(c1)OCO2 | / | -18% | / | / | -19% | /
CCN(CC)CCOC(=O)c1ccc(N/C=C(/C#N)c2nc(-c3ccc(OC)cc3)cs2)cc1 | -69* | -12% | ? | ? | 33% | 2%
Cc1ccc(-c2ccc(CCC(=O)O)n2CC(=O)O)cc1 | / | 3%[60.1 µM] | -24% | 16µM* | ? | 25µM*
Cc1cc2nc(C)n(CCCNC(=O)Nc3cccc4ccccc34)c2cc1C | / | -23% | -17% | 40µM* | ? | -3%
SMILES | PI5P4K alpha inh | POLK inh | WRN inhibitor | POLB inh | POLI inh | POLH inh
N#Cc1ccccc1NC(=O)COc1ccccc1C(=O)Nc1ccccc1 | 6 | -11% | -12% | / | 1% | -4%
O=C(NCc1ccc(F)cc1)c1ccc(CSc2nc3ccncc3n2Cc2ccc(F)cc2)cc1 | / | 0% | / | -29% | 17% | -28%
CC[C@@]1(O)C[C@H](O[C@H]2C[C@@H](N(C)C)[C@@H](O[C@H]3C[C@@H](O)[C@@H](O[C@H]4CCC(=O)[C@@H](C)O4)[C@@H](C)O3)[C@@H](C)O2)c2c(cc3c(c2O)C(=O)c2c(O)cccc2C3=O)[C@H]1C(=O)OC | / | 4.5µM* | / | / | / | /
CC(C)Oc1ccc(C(=O)Nc2ccc3oc(-c4ccncc4)nc3c2)cc1 | / | -11% | / | -8% | -3% | -2%
CCCn1ncc(CN2CCC(n3nccc3NC(=O)CCc3ccccc3)CC2)c1C | -4 | -6% | -7%[57.1 µM] | -1% | 32% | -2%
CC(=O)c1c(C)[nH]c(C(=O)OCc2nnc(-c3ccc([N+](=O)[O-])cc3)o2)c1C | -59* | -25% | -6%[11.6 µM] | / | ? | ?
N[C@@H](Cc1cc(I)c(Oc2cc(I)c(O)c(I)c2)c(I)c1)C(=O)O | -62* | ? | -26% | / | -13% | ?
Cc1ccc(OCC(=O)Nc2ccc(C(=O)OCc3cc(=O)n4c(C)csc4n3)cc2)cc1 | / | -3%[60.1 µM] | / | 15% | -12% | -21%
Cc1cccc(NC(=O)c2ccc(CNS(=O)(=O)c3ccc4c(c3)C(C)(C)C(=O)N4C)cc2)c1 | / | -16% | / | -16% | 0% | -13%
COc1ccc(/C=N/NC(=O)c2cc(-c3ccc4c(c3)OCO4)n[nH]2)cc1OC | -3 | ? | -6%[11.6 µM] | 4.5µM* | ? | ?
Cc1cc(/C=C2\SC(=O)N(CC(=O)Nc3ccccc3F)C2=O)c(C)n1C | -8 | 1% | -8% | 21% | 104% | -16%
Cc1ccc2c(c1)cc1c(=O)n(CC(=O)N3CCCCC3)nc(C)n12 | / | 16% | / | 14% | 16% | -10%
O=C(Cc1ccc(Cl)cc1)NO | / | 11% | / | / | 25% | /
Cc1cc(/C=C2/C(=O)NN(c3ccccc3)C2=O)c(C)n1-c1cccc(O)c1 | -56* | -33% | -4%[11.6 µM] | ? | 56µM* | ?
